Results on 96 compounds are retold here after PubChem BioAssay AID434973 (Sanford-Burnham Center for Chemical Genomics, 2010).

Out of some 330,000 compounds screened, about 4,900 (1.5%) were called active. The sample holds actives, similar compounds and a random draw of the others, so the mix is not that of the screen. Unmarked numbers belong to inactive results.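 The calls were made as follows: active = inhibition above about 50% at the single test dose (limit read from the data); inactive = the rest.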

In the assay the target is Sentrin-specific protease 7 (Homo sapiens) (UniProt Q9BQF6). The assay is described as follows: blockers of human SENP7 peptidase activity – biochemical, luminescence, uHTS, primary screen (AID 434973).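 Also: plate controls were DMSO with enzyme for no effect and no enzyme buffer wells for full effect.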 The following applies: recombinant SENP7, Z-RLRGG-aminoluciferin luminescence, 40 min; at 5 µM; active compounds read high.
The inhibition is the change of the read-out against control, counted positive when it falls. For the compound `O=C(c1cccc([N+](=O)[O-])c1)N1CCN(C(=O)c2ccco2)CC1`, the inhibition is 3.1%.
For `NC(=O)c1ccc(Nc2ccc3nonc3c2[N+](=O)[O-])cc1`, the inhibition was -0.507%.
In the case of `COc1ccc(C(=O)Nc2ccc(C3(C#N)CCCC3)cc2)cc1OC` it was 95.4% (active).
Next, `CC(Oc1ccc(Br)cc1Br)C(=O)NC1CCCC1` (stereo unspecified): 4.39%; `Cc1ccc(CN2CCN(Cc3ccccc3-c3ccco3)CC2CCO)o1` (stereo unspecified): 4.02%.
In the case of `Nc1nc(SCc2cccc(Br)c2)n[nH]1` it was 0.492%.
On to `O=C1C2C3C=CC(C3)C2C(=O)N1c1ccc(S(=O)(=O)Nc2nccs2)cc1` (stereo unspecified), for which the inhibition was 4.27%.
In the case of `CN(CC(=O)Nc1ccc(F)cc1)CC(=O)N1CCCCC1` it was 4.6%.
In the case of `CCn1c(CC(=O)Nc2ccccc2C)nnc1SCC(=O)NC1=NCCS1` it was -7.93%.
Next, `COc1ccccc1-c1oc2ccccc2c1C#CCCCCO`: 5.54%; `CC1(C)CC(=O)C(C=NCCN2CCN(C(=S)Nc3cccc(Cl)c3)CC2)=C(O)C1`: -11.9%; `O=C(O)CCCN1C(=O)c2ccccc2Sc2ncccc21`: -1.32%.
On to `C/C(=N\NC(=O)CC(C)C)c1c(C(F)(F)F)[nH]n(-c2nc3ccccc3s2)c1=O`, for which the inhibition was 98.7% (active).
In the case of `COc1ccccc1NC(=O)c1ccc2nc(N3C(=O)CCC3=O)sc2c1` it was -10.2%; in that of `COc1ccc(N(CC(=O)NC2CCCCC2)C(=O)CNC(=O)c2ccco2)c(OC)c1`, 6.97%; in that of `Cc1nc(-c2ccccc2)sc1C1(C)CC(c2cccnc2)=NO1` (stereo unspecified), -12.6%.
Take `Cc1ccc(C(=O)NNC(=O)c2ccc3c(c2)OCCO3)cc1`: the inhibition was 6.51%.
Next, `COc1ccc(NC(=O)NCc2ccc3c(c2)OCO3)c(OC)c1`: 6.56%; `Cc1ccsc1C(=O)N/N=C/c1ccc([N+](=O)[O-])cc1`: 80.9% (active).
In the case of `O=C1NC(Nc2nc3ccccc3s2)(C(F)(F)F)C(=O)N1C1CCCCC1` (stereo unspecified) it was 6.04%; in that of `Cc1cccc(NC(=O)c2ccc3nsnc3c2)c1C`, 2.56%.
As for `CO[C@@H]1[C@@H](OC(N)=O)[C@@H](O)C(Oc2ccc3c(O)c(NC(=O)c4ccc(O)c(CC=C(C)C)c4)c(=O)oc3c2C)OC1(C)C` (stereo partly specified), the inhibition was -1.54%.
In the case of `CSc1ccc(/C=N\NC(=O)CC(=O)NC(C)C)cc1` it was 4.98%.
In the case of `Cc1csc(NC(=O)c2ccc(C)s2)n1` it was 0.528%.
As to `Cc1ccc(C(=O)O/N=C(\N)c2ccccn2)cc1Cl`, the inhibition was 95.8% (active).
`COc1cccc(COC(=O)C2CCN(S(=O)(=O)c3ccc(Cl)cc3)CC2)c1OC`: the inhibition was 11.2%.
In the case of `O=C(Nc1cccc(NC(=O)c2ccccc2[N+](=O)[O-])c1)c1ccccc1Cl` it was 6.18%.
In the case of `S=c1[nH]nc(-c2cc(-c3ccccc3)n[nH]2)n1/N=C/c1c2ccccc2cc2ccccc12` it was -9.51%.
In the case of `CC(=O)c1ccc(NC(=O)c2ccc3c(Cl)c4c(nc3c2)CCCC4)cc1` it was -3.44%; in that of `c1ccc(-n2nc3ccccc3n2)cc1`, 1.86%; in that of `COc1ccccc1C(=O)Nc1ccc(C)c(S(=O)(=O)N2CCCCC2)c1`, -5%.
Consider `CN1C(=O)/C(=C\c2cc(Br)cs2)c2ccccc21`, for which the inhibition is 80.9% (active).
In the case of `Cc1c(Cl)c([N+](=O)[O-])nn1Cc1ccc(C(=O)N/N=C\c2cc(Cl)ccc2O)o1` it was 10.1%.
In the case of `CCOc1ccc2nc(C(=O)N3CCCC(C)C3)sc2c1` (stereo unspecified), the inhibition was 67.4% (active).
Next, `O=C(CN1C(=O)NC(Cc2ccccc2)(Cc2ccccc2)C1=O)NCC1CCCCC1`: -0.975%.
In the case of `Cc1noc(C)c1CSCC(=O)Nc1nc2ccc(Oc3ccccc3)cc2s1` it was 7.89%; in that of `CCO/N=C(/C)c1c(O)cc(-c2ccccc2)n(-c2ccccc2)c1=O`, 0.576%.
In the case of `O=C(Nc1nc(-c2cccnc2)cs1)c1ccccc1F` it was 28.5%; in that of `CCCCN(C(=O)C1=NN(c2cc(C)ccc2C)C(=O)CC1)c1c(N)n(CCC)c(=O)[nH]c1=O`, 1.8%.
Take `Cc1cccc(OCC(=O)Nc2ccc(NC(=O)c3ccco3)c(C)c2)c1`: the inhibition is 7.42%.
Next, `COc1cc2ccccc2cc1C(=O)Nc1ccncc1`: 7.87%; `CN1C(=O)/C(=N/OC(=O)c2ccccc2Br)c2ccccc21`: 4.98%; `O=c1[nH]c(/C=C/c2cccc(Br)c2)nc2ccccc12`: 65.8% (active).
In the case of `CC(OC(=O)c1cc2ccccc2[nH]1)C(=O)N(C)c1ccccc1` (stereo unspecified) it was -10.4%; in that of `CS(=O)(=O)N1CCN(C(=O)CSc2ccccc2)CC1`, -0.93%.
In the case of `COc1ccccc1OCc1nc2ccccc2s1` it was 97.3% (active); in that of `CC(C)CCOc1ccc(C(=O)C[N+]2(C)CCOCC2)cc1`, 0.789%; in that of `O=C(NCC1CCCO1)c1cc2c(s1)CCCC2` (stereo unspecified), 7.59%.
Turning to `CCN1C[C@@H]2[C@@H]3C(=O)N(Cc4ccccc4)C(=O)[C@@H]3[C@](Cc3ccccc3)(C(=O)OC)N2C1=NC1CCCCC1`, the inhibition is 8.17%.
In the case of `COc1ccc(N(C(=O)c2snc(C(N)=O)c2N)C(C(=O)NC2CCCC2)c2ccco2)cc1OC` (stereo unspecified) it was -9.37%; in that of `Cc1n[nH]c(=O)c2c(NC(=O)CSc3cc(Cl)ccc3Cl)oc(C)c12`, -0.542%; in that of `CNC(=O)c1sc(NCc2ccccc2OC)nc1C`, 6.9%.
In the case of `Cc1ccc(-c2cn3cc(C)ccc3n2)cc1` it was 86.5% (active).
In the case of `OC(COCC1COc2ccccc2O1)CN1CCN(c2ccc(F)cc2)CC1` (stereo unspecified) it was -0.332%; in that of `Cc1ccc(S(=O)(=O)N(C)C)cc1NC(=O)C(C)OC(=O)c1ccc2ccccc2n1` (stereo unspecified), 6.08%.
As for `CSCCC1NC2(C(=O)Nc3ccc(Cl)cc32)[C@@H]2C(=O)N(C3CCCC3)C(=O)[C@H]12` (stereo partly specified), the inhibition was 10.2%.
In the case of `Cc1cc(C)c(OCC(=O)N(Cc2cccs2)C2CCS(=O)(=O)C2)c(C)c1` (stereo unspecified) it was 0.829%; in that of `CC(C)c1ccc(C2C(C#N)=C(N)Oc3c2oc(CO)cc3=O)cc1` (stereo unspecified), 3.37%.
In the case of `Cc1ccc(S(=O)(=O)NCC(=O)N(CC(=O)NC(C)(C)C)Cc2cccs2)cc1` it was 0.604%; in that of `Cc1ccc(NC(=O)c2sccc2C)cc1[N+](=O)[O-]`, 83.7% (active).
Take `O=S(=O)(c1cccc(-c2nnc(SC(F)F)n2-c2ccccc2)c1)N1CCCCC1`: the inhibition is 1.56%.
Next, `O=C(Nc1nc2ccccc2s1)c1ccc2c(c1)OCO2`: 97.1% (active); `O=C(/C=C/c1ccco1)NC(=S)Nc1ccccc1Br`: -4.36%; `COc1ccc(OCC(O)CN(C)C(=O)C(C)Oc2ccccc2)cc1` (stereo unspecified): 11.8%.
In the case of `O=C(NCc1cccnc1)c1cccnc1Sc1ccc(Cl)cc1` it was 2.66%; in that of `Cc1ccn(C(CC(=O)c2ccc(Br)cc2)C(=O)O)n1` (stereo unspecified), 4.97%; in that of `O=C1CN(C(=O)c2ccccc2F)C(c2ccc(F)cc2)c2cc(F)ccc2N1` (stereo unspecified), -0.54%.
Next, `O=[N+]([O-])c1cccc(C2=NCCS2)c1`: -1.11%.
`Oc1ccccc1-c1cc(-c2ccc(Cl)cc2)n[nH]1`: the inhibition was 92% (active).
In the case of `O=C(Nc1ccc2oc(-c3ccc4ccccc4c3)nc2c1)c1cccs1` it was -22.1%.
Next, `O=C(CC(NCCN1CCOCC1)C(=O)O)Nc1cccc(Cl)c1` (stereo unspecified): 2.14%; `C=CCn1c(SCC(=O)c2c(N)n(C)c(=O)n(C)c2=O)nc2sc(CC)cc2c1=O`: -1.46%.
In the case of `C/C(CC(=O)N1CCN(C=O)CC1)=N\NC(=O)c1ccc(Br)cc1` it was 4.47%; in that of `CCCCNc1ccc(C(=O)Nc2cccc(C)n2)cc1[N+](=O)[O-]`, -7.17%.
Regarding `CCC(CO)Oc1cc(NCc2ccccc2)c2ncn(C3CCCC3)c2c1` (stereo unspecified), the inhibition is 8.26%.
With `CCC(=O)c1ccc(OCC(O)Cn2nc(C)c(C(C)=O)c2C)cc1` (stereo unspecified), the inhibition was 0.247%.
In the case of `Cc1cccc(-c2noc(CCC(=O)NC3CCCC3)n2)c1` it was -8.85%; in that of `O=C(Nc1ccccc1)c1cc2ccccc2[nH]1`, 76% (active); in that of `COc1ccc2c(CC(=O)OCC(=O)Nc3ccccc3[N+](=O)[O-])coc2c1`, -12%.
In the case of `COc1ccccc1C1CCN(C(=S)Nc2ccc(Br)cc2)CC1` it was 5.73%.
Next, `COC(=O)c1cc(NC(=O)CN2CCN(C(C)=O)CC2)cc(C(=O)OC)c1`: 11.3%; `CC1CC(c2ccccc2)n2nc(NC(=O)c3cccs3)nc2N1` (stereo unspecified): -9.29%; `COc1ccc(-c2cc3ccc(OCc4nn[nH]n4)cc3oc2=O)cc1`: 51% (active).
Regarding `O=C(Nc1nc2ccc([N+](=O)[O-])cc2s1)c1ccncc1`, the inhibition was 85.8% (active).
Next, `CC1CN(c2cc(=O)n(-c3cccc(Br)c3)c(=O)[nH]2)CC(C)O1` (stereo unspecified): 4.5%.
Next, `O=S(=O)(c1ccc(F)cc1)N1CCN(C(=S)NCc2ccco2)CC1`: -0.183%.
Next, `Cc1ccc(NC(=O)c2cc(-c3ccccc3O)n[nH]2)cc1C`: -11.8%; `O=C(COC(=O)c1ccc2c(c1)OCCO2)NCc1ccccc1Cl`: -9.15%.
As to `CC(C)(C)n1nc2c(c1NC(=O)c1cc3ccccc3o1)CSC2`, the inhibition is 6.18%.
In the case of `Cc1nc(Cl)cc(N/N=C/c2ccccc2)n1`, the inhibition is 4.74%.
Consider `Cc1cccc(NC(=O)/C=C/c2ccc3c(c2)OCO3)n1`, for which the inhibition is 78% (active).
Consider `S=c1[nH]c(-c2cccs2)cn1-c1ccccc1`, for which the inhibition was -0.786%.
Next, `Clc1ccc(Nc2ccc3ccccc3n2)cc1`: 89.6% (active); `CCn1c(NC(=O)c2nn(C)cc2Br)nc2ccccc21`: -3.05%.
Next, `CCOC(=O)c1c(N)sc2c1CCCC2=O`: -8.61%.
Next, `O=C(Nc1nnc(C2CC2)s1)c1ccccn1`: 57.4% (active).
